Laboratory results published in the supplement of paper PMC6555819.

Assays:
Test in all cases: PBM binding z-score (relative to random genomic background probes); higher = stronger binding; sequences stand for … in GC…GCGATTGACAGCGTAGAATGAAGG
[1] = system: FXR:RXRa (NR concentration 270 nM, RXRa partner concentration 90 nM)
In short: (§1)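 Random background probes are the reference for binding z-scores. These scores derive from regression-normalized fluorescence on custom Agilent 4×180K protein-binding microarrays incubated 1 h with ligand-free nuclear receptor dimers. Binding was detected with antibodies against each partner (one per run).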

[2] = system: LXRa:RXRa (NR concentration 270 nM, RXRa partner concentration 90 nM)
In short: as §1

[3] = system: LXRa homodimer (NR concentration 270 nM)
In short: as §1

[4] = system: LXRb:RXRa (NR concentration 270 nM, RXRa partner concentration 90 nM)
In short: as §1

[5] = system: LXRb homodimer (NR concentration 270 nM)
In short: as §1

[6] = system: PPARa:RXRa (NR concentration 270 nM, RXRa partner concentration 90 nM)
In short: as §1

[7] = system: PPARg:RXRa (NR concentration 180 nM, RXRa partner concentration 90 nM)
In short: as §1

[8] = system: PPARg:RXRa 270nM:90nM, anti-RXR (NR concentration 270 nM, RXRa partner concentration 90 nM)
In short: as §1

[9] = system: PPARg:RXRa 30nM:10nM, anti-RXR (NR concentration 30 nM, RXRa partner concentration 10 nM)
In short: as §1

[10] = system: PPARg:RXRa 90nM:30nM, anti-RXR (NR concentration 90 nM, RXRa partner concentration 30 nM)
In short: as §1

| Sequence | PBM binding z-score [1] | PBM binding z-score [2] | PBM binding z-score [3] | PBM binding z-score [4] | PBM binding z-score [5] | PBM binding z-score [6] | PBM binding z-score [7] | PBM binding z-score [8] | PBM binding z-score [9] | PBM binding z-score [10] |
| --- | --- | --- | --- | --- | --- | --- | --- | --- | --- | --- |
| TCTTGTAGATCAATAGAGGTTAAGAAAGTGCGCT | 0.723 | 3.4 | 0.589 | 1.83 | -0.158 | 1.8 | -0.124 | 1.46 | 2.83 | 2.18 |
| ATCTCTAGGTAAAAGTTCAGCGAATCCCGAGGAT | 1.36 | 1.99 | 1.58 | 1.46 | 0.982 | 4.39 | 8.87 | 8.21 | 8.78 | 9.67 |
| ACTGGGAGGACAAAGGTCAGAGCTACGCCAGTGA | 4.45 | 4.69 | 2.01 | 4 | 1.04 | 5.24 | 8.13 | 7.23 | 5.7 | 7.48 |
| CCAGACCGGTGAAAGGTAACTCAGTCTGGTACGC | -0.0585 | 0.0819 | -0.526 | 0.182 | -0.601 | 2.13 | 2.61 | 4.02 | 1.71 | 3.56 |
| CGAACTTGGTCATCCAGGACAGTGAATACATTGA | 0.205 | -0.0973 | -0.0371 | -0.13 | -0.606 | 0.208 | 0.624 | -0.0338 | 0.133 | -0.228 |
| GCTATTAGCTGAAAGGGCAACCGAATGATTCTCG | 0.0536 | 0.222 | -0.091 | 0.372 | -0.619 | 1.19 | 1.15 | 2.72 | 0.859 | 2.07 |
| TCTAGTTGGTCCCGGAGGTCACACACGACGGGTA | 2.88 | 2.9 | 2.37 | 3.18 | 0.951 | 3.55 | 1.68 | 2.9 | 3.06 | 3.11 |
| CGAACTAGGTCATCCTGGACAGTGAATACATTGA | 4.25 | 2.46 | 0.715 | 2.21 | 0.266 | 4.76 | 7.88 | 6.36 | 3.97 | 5.92 |
| ATTTCTAGGTAAGACTCAGTTCAGTGAAGAACGC | 0.897 | 0.946 | 0.909 | 0.543 | 1.31 | 0.972 | 0.289 | 0.947 | 0.807 | 0.822 |
| GCTTACGGGTCAAAGGTGATAGCATGAATAGAAT | 6.24 | 4.59 | 0.0435 | 4.64 | 0.353 | 6.57 | 10.2 | 8.54 | 7.83 | 9.26 |
| GCTTGTAGATCAAGGTTATGAAAGACTAAGCTAA | 0.138 | 0.572 | -0.505 | 0.452 | -0.591 | 1.3 | 0.656 | 0.989 | 0.21 | 0.553 |
| AGAATGAGGTTAATATCAGGGAAACAGAATACAT | 1.64 | 3.39 | 0.149 | 2.17 | 0.272 | 2.98 | 2.46 | 2.14 | 0.981 | 1.48 |
